The target in assay [1] is Nuclear receptor subfamily 1 group I member 2 (Homo sapiens) (UniProt O75469). Nature of the assay: Human pregnane X receptor (PXR) small molecule agonists, qHTS assay (AID 1346982). Also: nearly all actives have a fitted effect of over 35% in size. Also: potency is read from the fitted curve at half-maximal effect. An outline of the steps: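 PXR-Luc HepG2 reporter cells (CYP3A4-driven luciferase) in 5% charcoal-stripped FBS medium, plated 5 h before compound addition, then treated 24 h at 37C. Luciferase read by ONE-Glo luminescence after 30 min at room temperature.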

The target in assay [2] is Cytochrome P450 2D6 (Homo sapiens) (UniProt P10635). Nature of the assay: Cytochrome P450 Family 2 Subfamily D Member 6 (CYP2D6) small molecule antagonists: luciferase reporter qHTS assay (AID 1671196). Also: nearly all actives have a fitted effect of over 50% in size. Also: potency is read from the fitted curve at half-maximal effect. The essentials:
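Cell-free P450-Glo system: CYP2D6 with proluciferin substrate was pre-incubated with compound for 10 min, then reacted with NADPH regeneration for 1 h at room temperature. Luciferin product was detected after 20 min, and data were reported as relative luminescence units.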

The target in assay [3] is Cytochrome P450 2C19 (Homo sapiens) (UniProt P33261). In words: Cytochrome P450 Family 2 Subfamily C Member 19 (CYP2C19) small molecule antagonists: luciferase reporter qHTS assay (AID 1671197). Also: nearly all actives have a fitted effect of over 65% in size. Also: potency is read from the fitted curve at half-maximal effect. The essentials: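 Enzyme-substrate mix with proluciferin substrate (P450-Glo CYP2C19 system) preincubated with compounds 10 min at room temperature; NADPH regeneration solution added, 37C for 1 h; detection reagent stops reaction, luminescence read after 20 min. Ketoconazole positive control.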

Assay [4] has as its target Cytochrome P450 2C9 (Homo sapiens) (UniProt P11712). In words: Cytochrome P450 Family 2 Subfamily C Member 9 (CYP2C9) small molecule antagonists: luciferase reporter qHTS assay (AID 1671198). Also: nearly all actives have a fitted effect of over 50% in size. Also: potency is read from the fitted curve at half-maximal effect. The essentials: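 CYP2C9 activity was measured with a P450-Glo proluciferin substrate. Enzyme–substrate mix was held with compound for 10 min at room temperature, then NADPH regeneration solution was added for 1 h at 37C. Luciferin product was read as luminescence.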

The target of assay [5] is Voltage-gated inwardly rectifying potassium channel KCNH2 (Homo sapiens) (UniProt Q12809). In words: Human Ether-a-go-go-Related Gene (hERG) channel small molecule antagonists: fluorescence cell-based qHTS assay (AID 1671200).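 Also: hERG-expressing U2OS cells given a thallium stimulus after FluxOR II dye loading; series mostly up to about 77 µM; nearly all actives have a fitted effect of over 50% in size.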 The essentials: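 Channel function was assessed by thallium flux. Cells seeded the previous day and kept at 37 C took up FluxOR II dye over 1 h in the dark at room temperature, then sat another 10 min before stimulation.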

In assay [6] the target is Cytochrome P450 3A4 (Homo sapiens) (UniProt P08684). In words: Cytochrome P450 Family 3 Subfamily A Member 4 (CYP3A4) small molecule antagonists: luciferase reporter qHTS assay (AID 1671201). Also: nearly all actives have a fitted effect of over 50% in size. Also: potency is read from the fitted curve at half-maximal effect. An outline of the steps: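 Compounds in DMSO were pin-transferred onto CYP3A4 enzyme-substrate mix and held 10 min at room temperature. NADPH regenerating solution started the reaction for 1 h; luciferin detection reagent stopped it, and luminescence was read after 20 min.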

In assay [7] the target is Cytochrome P450 1A2 (Homo sapiens) (UniProt P05177). Nature of the assay: Cytochrome P450 Family 1 Subfamily A Member 2 (CYP1A2) small molecule antagonists: luciferase reporter qHTS assay (AID 1671199). Also: nearly all actives have a fitted effect of over 50% in size. Also: potency is read from the fitted curve at half-maximal effect. An outline of the steps:
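P450-Glo CYP1A2 enzyme–proluciferin substrate mix with compound 10 min at room temperature, then NADPH regeneration 1 h at room temperature. Luciferin detection reagent added, luminescence read after 20 min; furafylline positive control.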

Several values for one entry are separate records, joined by “and”; a condition that tells them apart may be missing. Equal entries are not always repeated. Results filed as inconclusive are left out. Some structures have more than one record in an assay (separate samples or runs), and their calls can disagree. Activity calls are given as the source filed them. Calls follow the shape of the dose curve; as a rule, active = well fitted curve in the direction sought with a large enough effect in the repeat runs; inconclusive = weak or mixed curves; inactive = no such curve, though single readings can be large; an effect the other way counts as inactive or inconclusive.

Cytochrome P450 3A4 (Homo sapiens), sequence (P08684 whole entry, looked up): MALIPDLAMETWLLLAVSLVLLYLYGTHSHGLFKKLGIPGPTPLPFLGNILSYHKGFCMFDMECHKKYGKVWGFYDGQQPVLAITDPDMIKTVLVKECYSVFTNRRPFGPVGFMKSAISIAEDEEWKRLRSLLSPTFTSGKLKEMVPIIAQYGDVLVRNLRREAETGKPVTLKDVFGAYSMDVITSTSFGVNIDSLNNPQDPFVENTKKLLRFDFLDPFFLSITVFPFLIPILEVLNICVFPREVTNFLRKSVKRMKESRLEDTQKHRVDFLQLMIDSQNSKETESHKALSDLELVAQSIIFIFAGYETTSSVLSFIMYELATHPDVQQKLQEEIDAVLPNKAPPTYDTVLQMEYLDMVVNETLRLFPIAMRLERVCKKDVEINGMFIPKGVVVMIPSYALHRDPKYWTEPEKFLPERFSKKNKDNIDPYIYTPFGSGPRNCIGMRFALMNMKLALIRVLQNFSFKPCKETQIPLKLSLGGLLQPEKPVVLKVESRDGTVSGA
Cytochrome P450 2D6 (Homo sapiens), sequence (P10635 whole entry, looked up): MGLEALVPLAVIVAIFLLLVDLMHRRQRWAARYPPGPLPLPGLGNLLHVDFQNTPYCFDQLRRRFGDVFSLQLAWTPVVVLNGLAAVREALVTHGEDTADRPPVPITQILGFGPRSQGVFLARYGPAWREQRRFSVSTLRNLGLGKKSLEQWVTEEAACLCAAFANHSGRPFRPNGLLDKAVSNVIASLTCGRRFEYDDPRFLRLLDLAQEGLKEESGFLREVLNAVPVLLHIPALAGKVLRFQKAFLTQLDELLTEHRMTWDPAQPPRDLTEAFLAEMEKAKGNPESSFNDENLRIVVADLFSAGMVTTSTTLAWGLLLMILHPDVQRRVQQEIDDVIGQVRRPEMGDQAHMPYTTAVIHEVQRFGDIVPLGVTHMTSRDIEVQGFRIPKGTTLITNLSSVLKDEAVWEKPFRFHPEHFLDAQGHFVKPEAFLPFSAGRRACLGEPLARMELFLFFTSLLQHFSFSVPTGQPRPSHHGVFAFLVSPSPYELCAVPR
Nuclear receptor subfamily 1 group I member 2 (Homo sapiens), sequence (O75469 whole entry, looked up): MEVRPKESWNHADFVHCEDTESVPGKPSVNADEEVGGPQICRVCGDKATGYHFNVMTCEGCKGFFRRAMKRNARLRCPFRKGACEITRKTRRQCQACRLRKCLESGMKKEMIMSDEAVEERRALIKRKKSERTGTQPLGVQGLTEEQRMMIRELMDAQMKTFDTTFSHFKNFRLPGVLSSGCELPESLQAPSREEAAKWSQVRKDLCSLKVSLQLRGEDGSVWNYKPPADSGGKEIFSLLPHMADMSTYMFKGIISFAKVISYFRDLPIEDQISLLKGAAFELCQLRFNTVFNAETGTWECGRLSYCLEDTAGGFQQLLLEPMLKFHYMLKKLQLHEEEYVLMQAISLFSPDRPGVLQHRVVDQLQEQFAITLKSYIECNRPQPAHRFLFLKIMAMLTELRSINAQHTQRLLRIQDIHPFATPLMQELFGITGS
Cytochrome P450 1A2 (Homo sapiens), sequence (P05177 whole entry, looked up): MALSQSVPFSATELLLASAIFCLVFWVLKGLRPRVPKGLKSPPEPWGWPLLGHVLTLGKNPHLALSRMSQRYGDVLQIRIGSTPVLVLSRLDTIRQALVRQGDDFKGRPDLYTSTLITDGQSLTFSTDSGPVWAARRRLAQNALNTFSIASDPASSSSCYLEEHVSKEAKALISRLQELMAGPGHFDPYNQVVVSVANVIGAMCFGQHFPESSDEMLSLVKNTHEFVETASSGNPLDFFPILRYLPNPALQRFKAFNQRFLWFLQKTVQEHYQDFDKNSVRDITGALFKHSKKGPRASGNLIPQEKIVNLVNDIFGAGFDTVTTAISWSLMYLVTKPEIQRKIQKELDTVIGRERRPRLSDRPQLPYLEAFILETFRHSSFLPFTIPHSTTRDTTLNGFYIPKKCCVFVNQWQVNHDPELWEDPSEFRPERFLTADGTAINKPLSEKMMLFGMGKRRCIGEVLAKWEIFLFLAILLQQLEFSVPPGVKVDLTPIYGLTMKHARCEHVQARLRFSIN
Cytochrome P450 2C19 (Homo sapiens), sequence (P33261 whole entry, looked up): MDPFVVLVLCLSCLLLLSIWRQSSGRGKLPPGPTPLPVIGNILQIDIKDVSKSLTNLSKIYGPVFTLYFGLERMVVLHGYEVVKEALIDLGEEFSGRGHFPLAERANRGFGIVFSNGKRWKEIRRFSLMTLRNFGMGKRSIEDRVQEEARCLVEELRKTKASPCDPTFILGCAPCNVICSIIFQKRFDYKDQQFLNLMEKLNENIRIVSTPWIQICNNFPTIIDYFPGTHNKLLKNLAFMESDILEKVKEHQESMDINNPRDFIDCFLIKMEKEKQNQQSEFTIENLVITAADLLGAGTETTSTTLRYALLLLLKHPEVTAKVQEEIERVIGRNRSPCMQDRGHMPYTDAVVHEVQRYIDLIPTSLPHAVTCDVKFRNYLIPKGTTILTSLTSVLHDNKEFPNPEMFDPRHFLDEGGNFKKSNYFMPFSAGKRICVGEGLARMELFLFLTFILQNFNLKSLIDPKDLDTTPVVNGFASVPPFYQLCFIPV
Voltage-gated inwardly rectifying potassium channel KCNH2 (Homo sapiens), sequence (Q12809 whole entry, looked up): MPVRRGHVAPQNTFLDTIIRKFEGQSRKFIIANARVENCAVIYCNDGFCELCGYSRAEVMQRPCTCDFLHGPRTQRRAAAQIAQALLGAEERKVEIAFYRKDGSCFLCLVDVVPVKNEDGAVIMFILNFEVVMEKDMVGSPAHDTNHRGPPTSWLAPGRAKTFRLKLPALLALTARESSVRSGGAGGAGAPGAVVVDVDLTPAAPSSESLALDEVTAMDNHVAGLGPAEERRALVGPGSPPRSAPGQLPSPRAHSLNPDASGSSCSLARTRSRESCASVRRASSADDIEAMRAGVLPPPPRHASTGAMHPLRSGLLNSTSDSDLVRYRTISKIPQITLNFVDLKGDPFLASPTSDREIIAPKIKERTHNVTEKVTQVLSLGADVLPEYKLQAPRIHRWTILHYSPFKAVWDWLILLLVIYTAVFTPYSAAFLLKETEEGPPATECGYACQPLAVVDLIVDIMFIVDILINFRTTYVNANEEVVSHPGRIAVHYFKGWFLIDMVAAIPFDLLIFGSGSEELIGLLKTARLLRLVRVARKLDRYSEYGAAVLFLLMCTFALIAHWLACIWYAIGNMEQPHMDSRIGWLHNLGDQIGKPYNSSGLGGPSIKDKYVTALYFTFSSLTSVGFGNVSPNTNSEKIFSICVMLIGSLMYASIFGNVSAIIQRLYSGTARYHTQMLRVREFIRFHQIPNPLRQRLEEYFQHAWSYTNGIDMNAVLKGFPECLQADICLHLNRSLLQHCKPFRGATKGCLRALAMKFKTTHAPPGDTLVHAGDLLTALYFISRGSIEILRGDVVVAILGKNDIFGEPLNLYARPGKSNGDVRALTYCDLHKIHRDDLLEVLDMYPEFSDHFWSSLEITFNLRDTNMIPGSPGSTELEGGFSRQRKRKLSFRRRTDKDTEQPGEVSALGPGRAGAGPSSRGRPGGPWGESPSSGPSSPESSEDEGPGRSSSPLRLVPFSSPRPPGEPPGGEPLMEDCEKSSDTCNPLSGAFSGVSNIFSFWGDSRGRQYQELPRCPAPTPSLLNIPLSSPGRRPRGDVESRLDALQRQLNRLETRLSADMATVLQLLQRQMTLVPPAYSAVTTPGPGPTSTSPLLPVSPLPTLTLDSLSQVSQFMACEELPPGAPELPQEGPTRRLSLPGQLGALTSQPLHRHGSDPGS
Cytochrome P450 2C9 (Homo sapiens), sequence (P11712 whole entry, looked up): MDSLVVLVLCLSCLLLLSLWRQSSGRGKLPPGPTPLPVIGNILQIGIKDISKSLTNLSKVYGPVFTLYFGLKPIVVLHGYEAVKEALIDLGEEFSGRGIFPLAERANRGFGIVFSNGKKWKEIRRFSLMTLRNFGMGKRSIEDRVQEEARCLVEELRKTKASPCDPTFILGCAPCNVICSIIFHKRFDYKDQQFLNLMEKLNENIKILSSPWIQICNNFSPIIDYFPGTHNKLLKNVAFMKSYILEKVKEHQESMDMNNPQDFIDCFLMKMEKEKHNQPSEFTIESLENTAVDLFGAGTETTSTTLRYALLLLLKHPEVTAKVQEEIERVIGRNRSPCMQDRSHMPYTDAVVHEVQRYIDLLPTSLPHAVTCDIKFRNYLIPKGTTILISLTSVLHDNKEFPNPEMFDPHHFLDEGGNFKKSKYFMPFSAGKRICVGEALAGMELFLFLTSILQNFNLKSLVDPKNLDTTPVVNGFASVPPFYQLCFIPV

As to `C[Si](O[Si](C)(C)C)O[Si](C)(C)C`, the Potency result in assay [1], in assay [2], in assay [3], in assay [4] and in assay [6] was “inactive” each time. Also, the result in assay [5] was inactive.

Take `CCOC(=O)NNc1nncc2ccccc12`: the Potency result in assay [1], in assay [3], in assay [4] and in assay [6] was “inactive” each time. In addition, the Potency is 35.6 µM (active) in assay [2] and 20 µM (active) in assay [7].

For the compound `CC1CCC2CC1C2(C)C` (stereo not drawn), the Potency entry in assay [1], in assay [3] and in assay [4] was “inactive” in each case. The Potency in assay [2] was 21.6 µM (active) and inactive; in assay [6] it was “inactive and 39.9 µM (active)”. The compound was classed as inactive in assay [5].

For `Cc1cccnc1`, the Potency entry in assay [1], in assay [2], in assay [3], in assay [4] and in assay [6] was “inactive” throughout.

`CN(C)CCCN`: the Potency result in assay [1], in assay [2], in assay [3], in assay [4] and in assay [6] was “inactive” each time. Further, in assay [5], the compound was called inactive.

On to `CCCCCC1=CCCC1=O`, for which the Potency was 62.4 µM (active) and inactive in assay [1]; 20.4 µM (active) and inactive in assay [3]. The Potency entry in assay [2], in assay [7] and in assay [6] was “inactive” throughout.

For `CC(=O)CC(=O)Nc1ccccc1`, the Potency result in assay [1], in assay [2] and in assay [6] was “inactive” throughout. In addition, the Potency is 70.9 µM (active) in assay [3]; 35.5 µM (active) and 39.9 µM (active) in assay [7]. Further, the result in assay [5] was inactive.

With `CCCCCCCCCCCCCCCO`, the Potency result in assay [1], in assay [2] and in assay [6] was “inactive” in each case. For the same compound, the results for the Potency in assay [4] and in assay [7] were 40.3 µM (active) and 71.6 µM (active), respectively. The call in assay [5] was inactive.

As to `O=S1(=O)CC=CC1`, the Potency in assay [1] is 52.6 µM (active) and inactive. For the same compound, the Potency result in assay [2], in assay [4], in assay [7] and in assay [6] was “inactive” in each case. In assay [5], the result was inactive.

For the compound `CCCCC(CC)CO` (stereo not drawn), the Potency result in assay [1], in assay [2], in assay [3], in assay [4] and in assay [6] was “inactive” throughout. In addition, in assay [5], the compound was called inactive.

With `FC(F)(F)c1ccc(Cl)c(Cl)c1`, the Potency entry in assay [1], in assay [2], in assay [3], in assay [4] and in assay [6] was “inactive” throughout.

`CC(C)(N)CO`: the Potency in assay [1] was 60.9 µM (active) and inactive. Besides, the Potency result in assay [2], in assay [4], in assay [7] and in assay [6] was “inactive” in each case.

Turning to `Cc1cc(C)c(C)cc1C`, the Potency entry in assay [1], in assay [2], in assay [4], in assay [7] and in assay [6] was “inactive” in each case. Besides, the call in assay [5] was inactive.

In the case of `O=[N+]([O-])c1ccc(/C=C/c2ccc([N+](=O)[O-])cc2S(=O)(=O)O)c(S(=O)(=O)O)c1`, the Potency entry in assay [1], in assay [2], in assay [7] and in assay [6] was “inactive” each time. Also, in assay [4], the Potency was 31.7 µM (active) and 39.9 µM (active).

As for `CCCCCCCCCC`, the Potency entry in assay [1], in assay [2], in assay [7] and in assay [6] was “inactive” throughout. Also, the Potency result in assay [4] is “inactive and 79.6 µM (active)”. Besides, in assay [5], the compound was classed as inactive.

`CCCCCCCC(=O)OC`: the Potency entry in assay [1], in assay [2], in assay [3], in assay [4] and in assay [6] was “inactive” each time.

Turning to `O=C(O)c1cc(=O)c2c(OCC(O)COc3cccc4oc(C(=O)O)cc(=O)c34)cccc2o1`, the Potency entry in assay [1], in assay [2], in assay [4], in assay [7] and in assay [6] was “inactive” throughout.

With `O=C=NCCCCCCN=C=O`, the Potency is 47.5 µM (active) and inactive in assay [1]; 69.4 µM (active) and inactive in assay [3]. In addition, the Potency result in assay [2], in assay [7] and in assay [6] was “inactive” each time.

For the compound `O=C(O)CCCCCCCCCCC(=O)O`, the Potency result in assay [1] and in assay [6] was “inactive” in each case. In addition, the Potency is 35.9 µM (active) and 39.9 µM (active) in assay [2]; 32 µM (active) and 31.7 µM (active) in assay [3]. The outcome in assay [5] was inactive.

For `c1ccc2c(c1)ccc1ccccc12`, the Potency result in assay [1], in assay [2] and in assay [6] was “inactive” in each case. Also, the Potency in assay [3] was 77.5 µM (active) and 39.9 µM (active).

Regarding `CCC(O)OCCCOC` (stereo not drawn), the Potency in assay [1] was 11.1 µM (active) and inactive. For the same compound, the Potency entry in assay [2], in assay [4], in assay [7] and in assay [6] was “inactive” throughout. Further, in assay [5], the result was inactive.

For the compound `O=C(Oc1ccccc1)c1ccccc1`, the Potency entry in assay [1], in assay [2], in assay [3], in assay [4] and in assay [6] was “inactive” each time. The Potency in assay [7] is 31.7 µM (active).

In the case of `CCc1cccc(C)c1N`, the Potency in assay [1] is 59.2 µM (active) and inactive; in assay [3], 68.8 µM (active) and 71 µM (active). Further, the Potency result in assay [2], in assay [4] and in assay [6] was “inactive” in each case. In addition, the result in assay [5] was inactive.

For `CC(=O)CC(=O)Nc1ccccc1C`, the Potency result in assay [1], in assay [2], in assay [3] and in assay [6] was “inactive” in each case. For the same compound, the Potency in assay [7] was 39.9 µM (active). Also, the compound was classed as inactive in assay [5].

Consider `CCC(O)OC(O)CC` (stereo not drawn), for which the Potency entry in assay [1], in assay [4], in assay [7] and in assay [6] was “inactive” each time. Also, the Potency in assay [2] was 36 µM (active) and inactive. The call in assay [5] was inactive.

`Nc1ccccc1[N+](=O)[O-]`: the Potency entry in assay [1], in assay [2], in assay [4] and in assay [6] was “inactive” in each case. Further, in assay [7], the Potency is 35.9 µM (active).

Take `O=C(O)CCCC[C@@H]1SC[C@@H]2NC(=O)N[C@@H]21`: the Potency result in assay [1], in assay [2], in assay [3], in assay [4] and in assay [6] was “inactive” throughout. The result in assay [5] was inactive.

With `Cc1ccc(N(C)C)cc1`, the Potency entry in assay [1], in assay [4] and in assay [6] was “inactive” throughout. For the same compound, the Potency result in assay [2] was “inactive and 35.6 µM (active)”; in assay [3], “inactive and 50.2 µM (active)”. Moreover, in assay [5], the outcome was inactive.

As to `CC1CCC(C(C)C)C(O)C1` (stereo not drawn), the Potency result in assay [1], in assay [2], in assay [4] and in assay [6] was “inactive” each time. For the same compound, in assay [3], the Potency is 70.3 µM (active) and inactive. Moreover, in assay [5], the outcome was inactive.

With `CCCC(C)=O`, the Potency result in assay [1], in assay [2], in assay [4], in assay [7] and in assay [6] was “inactive” each time.

As for `CCN(CC)c1ccc(C(=O)c2ccccc2C(=O)O)c(O)c1`, the Potency in assay [1] is 27.4 µM (active) and 19.3 µM (active); in assay [4] it was 35.7 µM (active) and 31.7 µM (active). Further, the Potency entry in assay [2], in assay [7] and in assay [6] was “inactive” throughout.

As to `O=P(OC(CCl)CCl)(OC(CCl)CCl)OC(CCl)CCl`, the Potency in assay [1] is 34.2 µM (active) and 6.11 µM (active); in assay [2] it was 39.7 µM (active) and 35.6 µM (active); in assay [4], 35.4 µM (active) and 35.6 µM (active); in assay [7], 35.4 µM (active) and 31.7 µM (active); in assay [6], 706 nM (active) and 2.83 µM (active). For the same compound, the result in assay [5] was inactive.

Take `CCCCCCCCCCCCCCO`: the Potency result in assay [1], in assay [2], in assay [3], in assay [4] and in assay [6] was “inactive” throughout.

These data come from PubChem BioAssay (Tox21).
